# C diff HTS: C. difficile growth inhibition; Clostridium difficile clinical isolate growth, OD600, 24 h; stronger effect = lower value; growth activity, negative = inhibition, % at 16 µg/mL (by protocol); 0.25% of 86,000 active; AID 1259249;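 active means mean growth activity at or below -80% and every replicate also at or below -80%; inconclusive means mean at or below -80% but some replicate above -80%; inactive means mean growth activity above -80%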;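 further: 0% = DMSO wells and -100% = levofloxacin 16 µg/mL wells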
# Pf Dd2 growth: P. falciparum Dd2 growth inhibition; 2.3% of 94,000 active; SYBR Green, 72 h; stronger effect = lower value; activity change, % at 10 µM; in the data active means activity change below about -80%; inconclusive means no clear call, values can overlap the other calls
# * = called active by the depositor; ? = inconclusive; . = no result given; ! = not confirmed by another sample. Hits are enriched below; roughly 2.4% of the tested compounds scored in any of these assays.
SMILES,C diff HTS,Pf Dd2 growth
O=C(Nc1ccccc1)N1CCCCN2[C@@H](CO)[C@H](c3ccc(C#Cc4cccnc4)cc3)[C@@H]2C1,10.4,-83.5*
COc1ccc(-c2ccccc2[C@H]2[C@@H](C#N)N(C(=O)C3CCCC3)[C@H]2CO)cc1,-2.9,-98.5*
C[C@H]1CCCCO[C@@H](CN(C)CC2CCCCC2)[C@@H](C)CN([C@@H](C)CO)C(=O)c2cc(NC(=O)Nc3ccc(F)cc3)ccc2O1,0.0,-84.8*
COc1ccc2c3c(n(C)c2c1)[C@H](CO)N(C(=O)NC(C)C)CC31CN(Cc2nccs2)C1,-14.2,-2.8
C[C@H](CO)N1C[C@H](C)[C@@H](CN(C)Cc2ccc(Oc3ccccc3)cc2)Oc2ncc(-c3ccncc3)cc2C1=O,-10.8,-72.6
C[C@@H]1CN([C@H](C)CO)C(=O)c2cc(NC(=O)Nc3cccc4ccccc34)ccc2O[C@@H](C)CCCCO[C@@H]1CN(C)S(=O)(=O)c1ccccc1,2.4,-93.2*
CC(=O)N[C@@H]1CC[C@H](CCNC(=O)Nc2ccc(C(F)(F)F)cc2)O[C@H]1CO,-93.8*,0.1
C[C@H]1CN([C@@H](C)CO)C(=O)c2cccc(NC(=O)CCCCCC(=O)Nc3ccccc3N)c2O[C@@H]1CN(C)S(=O)(=O)c1ccccc1,-2.1,-35.0
C[C@@H]1CCCCO[C@H](CN(C)C(=O)Nc2ccc(C(F)(F)F)cc2)[C@H](C)CN([C@@H](C)CO)C(=O)c2cc(NC(=O)C3CCCCC3)ccc2O1,4.4,-83.2*
C[C@H]1CN([C@@H](C)CO)C(=O)c2c(c3ccccc3n2C)-c2ccccc2CO[C@H]1CN(C)S(=O)(=O)c1ccc(F)cc1,.,-87.1*
COc1ccc(S(=O)(=O)N(C)C[C@@H]2OCCCC[C@@H](C)Oc3ccc(NC(=O)Nc4ccc(C(F)(F)F)cc4)cc3C(=O)N([C@@H](C)CO)C[C@H]2C)cc1,0.9,-75.0
CCC(=O)N1CCC2(CC1)CN(Cc1ccc3c(c1)OCO3)[C@@H](CO)c1c2c2ccc(OC)cc2n1C,-1.9,-91.0*
CN(C)C(=O)C[C@@H]1CC[C@@H]2[C@H](COc3ccc(NC(=O)C4CCCC4)cc3C(=O)N2C)O1,-0.1,-15.9
COc1ccc(NC(=O)N2CCC3(CC2)CN(C(=O)C2CCC2)[C@H](CO)c2c3c3ccc(OC)cc3n2C)cc1,-8.8,-89.6*
CCCN1[C@H](C(=O)NC2CCC2)[C@@H](CO)[C@@H]2Cn3c(ccc(-c4ccccc4F)c3=O)[C@@H]21,14.4,3.0
C[C@@H]1CN([C@H](C)CO)C(=O)c2c(c3ccccc3n2C)-c2ccccc2CO[C@@H]1CN(C)S(=O)(=O)c1ccc([N+](=O)[O-])cc1,-0.7,-68.9
COc1ccc2c3c([nH]c2c1)[C@H](CO)N(Cc1ccccc1F)CC31CCN(C(=O)C2CCCC2)CC1,-11.2,-17.9
CCCN(C)C[C@@H]1OCCCC[C@H](C)Oc2ccc(NC(=O)c3ccccc3)cc2C(=O)N([C@H](C)CO)C[C@@H]1C,0.2,.
CC(C)(O)C#Cc1cccc(-c2nc(C(=O)N[C@@H]3CCN(Cc4ccccc4)C3)cc3c2[C@H](CCO)N(S(=O)C(C)(C)C)C3)c1 (stereo not given in full),-6.0,-82.3*
C[C@@H]1CN([C@H](C)CO)C(=O)c2cccc(NC(=O)CCCCCC(=O)Nc3ccccc3N)c2O[C@H]1CN(C)S(=O)(=O)c1ccc(Cl)cc1,-5.8,-80.0
COc1ccc2c3c([nH]c2c1)[C@H](CO)N(C(=O)Cc1ccccc1)CC31CCN(C(=O)Nc2ccccc2F)CC1,1.6,-90.9*
CCS(=O)(=O)N1CC2(CN(Cc3ccc4c(c3)OCO4)[C@@H](CO)c3[nH]c4cc(OC)ccc4c32)C1,-12.5,-69.5
CN(C)CC(=O)N[C@H]1CC[C@H](CCn2cc(C3CCCC3)nn2)O[C@H]1CO,1.0,7.2
CN(C)CC#Cc1ccc([C@H]2[C@H](CO)N3CCCCN(C(=O)CN(C)C)C[C@@H]23)cc1,29.3,-89.3*
C[C@@H]1CN([C@H](C)CO)C(=O)Cc2cc(NC(=O)Nc3ccc4c(c3)OCO4)ccc2O[C@H]1CN(C)Cc1ccc(C(=O)Nc2ccccc2N)cc1,0.7,5.1
SMILES,C diff HTS,Pf Dd2 growth
O=C(C[C@H]1C=C[C@@H](NC(=O)c2ccccc2)[C@H](CO)O1)NCc1ccncn1,.,-3.2
COc1ccc2c3c([nH]c2c1)[C@@H](CO)N(C(=O)CN1CCOCC1)CC31CCN(CC2CCCC2)CC1,0.3,-23.8
C[C@@H]1CN([C@H](C)CO)C(=O)c2cccc(NC(=O)CCCCCC(=O)Nc3ccccc3N)c2O[C@@H]1CN(C)S(=O)(=O)c1ccc(F)cc1,-0.9,-80.0
O=C(Nc1cccc(F)c1)N1CCCCN2[C@@H](CO)[C@@H](c3ccc(-c4ccccc4F)cc3)[C@@H]2C1,-97.5*,-50.0
C[C@H](CO)N1C[C@H](C)[C@@H](CN(C)C(=O)Nc2cccc(C(F)(F)F)c2)OCc2ccccc2-c2ccccc2C1=O,23.9,-64.6
COc1cc(CN2[C@@H]3CNC[C@H]2C3c2ccc(/C=C/c3ccccc3)cc2)cc(OC)c1 (stereo not given in full),-93.0*!,-32.7
CO[C@@H]1CN(C)C(=O)c2ccc(NC(=O)c3nc4ccccc4s3)cc2OC[C@H](C)N(Cc2cccnc2)C[C@H]1C,0.0,-52.6
COc1cc(CN2CC3(CN(C(=O)c4ccc5c(c4)OCO5)C3)c3c(n(C)c4cc(OC)ccc34)[C@@H]2CO)cc(OC)c1,4.9,-70.8
C[C@@H]1CN([C@H](C)CO)C(=O)c2c(c3ccccc3n2C)-c2ccccc2CO[C@@H]1CN(C)C(=O)[C@@H]1CCCN1C,-1.4,-31.0
CCCC#Cc1ccc([C@@H]2[C@H](CO)N3CCCCN(S(=O)(=O)Cc4ccccc4)C[C@@H]23)cc1,-89.7*,-84.0*
O=C(C1CCCC1)N1CC(=O)N2[C@H](CO)[C@@H](c3ccc(C#CCc4ccccc4)cc3)[C@H]2C1,20.3,-43.2
C[C@H](CO)N1C[C@H](C)[C@H](CN(C)CC2CC2)OCCCC[C@H](C)Oc2ccc(NC(=O)Nc3cccc4ccccc34)cc2C1=O,3.9,-63.4
COc1ccc(S(=O)(=O)Nc2cccc3c2O[C@H](CN(C)Cc2ccc(C(=O)Nc4ccccc4N)cc2)[C@@H](C)CN([C@H](C)CO)C3=O)cc1,-2.9,-31.2
O=C(C1CCOCC1)N1C[C@@H]2[C@H](c3ccccc31)[C@H](CO)N2C(=O)c1ccccc1,-0.4,3.1
CCN1[C@H](C(=O)NCCCN(C)C)[C@@H](CO)[C@@H]2Cn3c(ccc(-c4ccccc4OC)c3=O)[C@@H]21,-2.1,-17.1
C[C@@H]1CCCCO[C@H](CN(C)Cc2ccc(C(F)(F)F)cc2)[C@@H](C)CN([C@H](C)CO)C(=O)c2cc(NC(=O)CCC(F)(F)F)ccc2O1,-0.5,-38.3
COc1ccc2c3c(n(C)c2c1)[C@H](CO)N(CC1CC1)CC31CN(C(=O)c2ccc(F)cc2)C1,.,40.2
COc1ccc2c3c([nH]c2c1)[C@H](CO)N(C(=O)C1CCC1)CC31CCN(Cc2nccs2)CC1,-4.8,-74.7
COc1cccc(C#Cc2ccc([C@H]3[C@@H](CO)N(C(=O)C4CCC4)[C@H]3C#N)cc2)c1,-0.8,-85.6*

# Screening data deposited in PubChem BioAssay by Broad Institute.
